Laboratory results as given in PubChem BioAssay AID1159580 (chemical genetic matrix, 2015).
“And” between values parts separate entries of the source, which are not always exact repeats. Identical values can stand only once. Among all 5,500 compounds or so, about 2,000 (36%) were called active. Another 18% or so got no clear call; they are omitted. Cut-off read from the data, not from the text of the source: active = normalized growth mostly below about 0.91 (no sharp cut-off); inconclusive = no clear call, values can overlap the other calls; inactive = mostly above about 0.92. Some of the results follow.

Assay: chemical genetic growth profiling, strain panel (AID 1159580);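 note: tested at 20 µM; growth read once vehicle control cultures reached saturation at 30 °C; 1 = growth at the plate median or of vehicle wells; lower values mean less growth of the strain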
Conditions: S. cerevisiae deletion strains, growth OD

Measured: normalized growth

CNC(C)(C)Cc1ccccc1
inactive: locus YAL013W, strain DEP1, active compounds read low 1.01 | locus YAL021C, strain ccr4, active compounds read low 0.997 | locus YAL026C, strain drs2, active compounds read low 1.01 | locus YAL030W, strain snc1, active compounds read low 1.01 | locus YBL061C, strain skt5, active compounds read low 1.02 | locus YBR009C, strain hhf1, active compounds read low 1.02 | locus YBR021W, strain FUR4, active compounds read low 1.01 | locus YBR023C, strain chs3, active compounds read low 1.02 | locus YBR171W, strain sec66, active compounds read low 1.02 | locus YBR229C, strain ROT2, active compounds read low 1.01 | locus YBR231C, strain swc5, active compounds read low 1.02 | locus YBR279W, strain paf1, active compounds read low 1.01 | locus YCL011C, strain gbp2, active compounds read low 1.02 | locus YCL016C, strain dcc1, active compounds read low 1.02 | locus YCL029C, strain bik1, active compounds read low 1 | locus YCL061C, strain MRC1, active compounds read low 1.01 | locus YCL069W, strain vba3, active compounds read low 1.01 | locus YCR088W, strain abp1, active compounds read low 1.01 | locus YDL005C, strain med2, active compounds read low 1.02 | locus YDL035C, strain GPR1, active compounds read low 1.02 | locus YDL040C, strain nat1, active compounds read low 1.01 | locus YDL074C, strain BRE1, active compounds read low 0.988 | locus YDL101C, strain DUN1, active compounds read low 1.01 | locus YDL134C, strain PPH21, active compounds read low 1.02 | locus YDL185W, strain tfp1, active compounds read low 1.01 | locus YDL192W, strain arf1, active compounds read low 1 | locus YDR001C, strain nth1, active compounds read low 1 | locus YDR069C, strain doa4, active compounds read low 1.02 | locus YDR101C, strain arx1, active compounds read low 1.02 | locus YDR137W, strain rgp1, active compounds read low 0.958 | locus YDR150W, strain NUM1, active compounds read low 1 | locus YDR159W, strain sac3, active compounds read low 1 | locus YDR162C, strain NBP2, active compounds read low 1.02 | locus YDR195W, strain ref2 1.02 | locus YDR297W, strain sur2, active compounds read low 1.02 | locus YDR318W, strain mcm21, active compounds read low 1.02 | locus YDR334W, strain swr1, active compounds read low 0.991 | locus YDR335W, strain msn5, active compounds read low 1.01 | locus YDR388W, active compounds read low 1.01 | locus YDR392W, strain spt3, active compounds read low 1.01 | locus YDR502C, strain sam2, active compounds read low 0.993 | locus YEL003W, strain gim4, active compounds read low 1.01 | locus YEL037C, strain rad23, active compounds read low 1.01 | locus YEL061C, strain CIN8 (second series), active compounds read low 1 | locus YEL061C, strain CIN8, active compounds read low 1 | locus YER015W, strain faa2, active compounds read low 1.02 | locus YER016W, strain bim1, active compounds read low 1.01 | locus YER110C, active compounds read low 0.999 | locus YER111C, strain swi4, active compounds read low 0.988 | locus YER155C, strain BEM2 (second series), active compounds read low 0.996 | locus YER155C, strain BEM2, active compounds read low 1.01 | locus YER167W, strain BCK2, active compounds read low 1.03 | locus YFR010W, strain ubp6, active compounds read low 1.02 | locus YGL078C, strain dbp3, active compounds read low 0.998 | locus YGL086W, strain mad1, active compounds read low 0.997 | locus YGL167C, strain pmr1, active compounds read low 1.01 | locus YGL173C, strain kem1, active compounds read low 1.02 | locus YGL227W, strain vid30, active compounds read low 1.02 | locus YGL240W, strain doc1, active compounds read low 1.02 | locus YGL248W, strain PDE1, active compounds read low 0.996 | locus YGL253W, strain hxk2, active compounds read low 1.03 | locus YGR078C, strain PAC10, active compounds read low 0.994 | locus YGR135W, strain pre9, active compounds read low 1.03 | locus YGR252W, strain gcn5, active compounds read low 1 | locus YHR013C, strain ard1, active compounds read low 1.04 | locus YHR027C, strain rpn1, active compounds read low 1.02 | locus YHR030C, strain SLT2, active compounds read low 1.01 and 1.04 | locus YHR079C, strain IRE1 (second series), active compounds read low 1 | locus YHR079C, strain IRE1, active compounds read low 1.04 | locus YHR094C, strain hxt1, active compounds read low 1 | locus YHR129C, strain ARP1, active compounds read low 1.01 | locus YHR142W, strain chs7, active compounds read low 1.01 | locus YHR200W, strain rpn10, active compounds read low 1.01 | locus YIL066C, strain RNR3, active compounds read low 1 | locus YIL073C, strain SPO22, active compounds read low 1.06 | locus YIL125W, strain kgd1, active compounds read low 0.996 | locus YIR030C, strain dcg1, active compounds read low 1.01 | locus YJL092W, strain hpr5, active compounds read low 1.01 | locus YJL095W, strain BCK1 (second series), active compounds read low 1.01 | locus YJL095W, strain BCK1, active compounds read low 0.99 and 1.04 | locus YJL115W, strain asf1, active compounds read low 1.01 | locus YJL129C, strain trk1, active compounds read low 0.983 | locus YJL134W, strain LCB3, active compounds read low 1.01 | locus YJL154C, strain vps35, active compounds read low 1 | locus YJL164C, strain tpk1, active compounds read low 1.02 | locus YJL166W, strain qcr8, active compounds read low 1.02 | locus YJL168C, strain set2, active compounds read low 1 | locus YJL187C, strain SWE1 (second series), active compounds read low 0.986 | locus YJL187C, strain SWE1, active compounds read low 1.02
